This is an account of results in paper PMC7862700, “An all-to-all approach to the identification of sequence-specific readers for epigenetic DNA modifications on cytosine”.

Holding throughout (assay): DAPPL (digital affinity profiling via proximity ligation, sequencing); 10 mM Tris-HCl pH 7.5, 50 mM NaCl, 1 mM DTT, 4% glycerol, room temperature, 30 min; GST-TFs on glutathione beads, 16-mer random dsDNA library, 0.1% formaldehyde crosslink after washing; high values mean tight binding
For assay [1], the target named is T1, FEV (Homo sapiens, UniProt Q99581 1-238).
T1 sequence: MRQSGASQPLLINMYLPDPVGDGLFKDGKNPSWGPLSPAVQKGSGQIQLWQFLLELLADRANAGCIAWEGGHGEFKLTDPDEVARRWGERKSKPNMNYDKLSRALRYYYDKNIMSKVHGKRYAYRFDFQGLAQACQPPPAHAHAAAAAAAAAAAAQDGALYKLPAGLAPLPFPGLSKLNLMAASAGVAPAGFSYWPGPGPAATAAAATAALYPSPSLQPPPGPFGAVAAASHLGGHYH
Conditions: protein: recombinant; tags: N-terminal GST; dsDNA, one strand shown. The gist of the method:
(§1)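 Binding signal is each hexamer's read frequency for a factor divided by its frequency in the tag-only sample. The factors were GST-fused human transcription factors from yeast, captured on glutathione beads, DNA-barcoded and pooled with that sample. Pools were incubated with 200 nmole of a random double-stranded 16-mer DNA library in Tris/NaCl/DTT/glycerol buffer at room temperature for 30 min, then washed, crosslinked with 0.1% formaldehyde, proximity-ligated with BsaI/T4 ligase (1 h, 37 °C), PCR-amplified and sequenced on an Illumina NextSeq500.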

The target of assay [2] is ETV5 (Homo sapiens, UniProt P41161 1-510). Conditions: protein: recombinant; tags: N-terminal GST; dsDNA, one strand shown. The gist of the method: as §1
In assay [3] the target is HSF1 (Homo sapiens, UniProt Q00613 1-529). The conditions noted are these: protein: recombinant; tags: N-terminal GST; chain copies: 3; dsDNA, one strand shown. The method, boiled down:
as §1

The target in assay [4] is T2, SPIC (Homo sapiens, UniProt Q8N5J4 1-248).
T2 sequence: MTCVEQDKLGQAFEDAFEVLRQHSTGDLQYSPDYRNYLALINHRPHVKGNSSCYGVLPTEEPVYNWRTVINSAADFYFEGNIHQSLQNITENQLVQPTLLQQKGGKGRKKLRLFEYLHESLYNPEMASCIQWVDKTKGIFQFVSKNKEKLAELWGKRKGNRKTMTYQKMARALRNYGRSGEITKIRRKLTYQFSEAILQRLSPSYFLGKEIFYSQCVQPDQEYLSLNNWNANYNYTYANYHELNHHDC
Conditions: protein: recombinant; tags: N-terminal GST; dsDNA, one strand shown. The gist of the method:
as §1

In assay [5] the target is ELF4 (Homo sapiens, UniProt Q99607 1-663). The conditions noted are these: protein: recombinant; tags: N-terminal GST; dsDNA, one strand shown. The method, boiled down:
as §1

For assay [6], the target named is T3, ELK4 (Homo sapiens, UniProt P28324-2 1-405).
T3 sequence: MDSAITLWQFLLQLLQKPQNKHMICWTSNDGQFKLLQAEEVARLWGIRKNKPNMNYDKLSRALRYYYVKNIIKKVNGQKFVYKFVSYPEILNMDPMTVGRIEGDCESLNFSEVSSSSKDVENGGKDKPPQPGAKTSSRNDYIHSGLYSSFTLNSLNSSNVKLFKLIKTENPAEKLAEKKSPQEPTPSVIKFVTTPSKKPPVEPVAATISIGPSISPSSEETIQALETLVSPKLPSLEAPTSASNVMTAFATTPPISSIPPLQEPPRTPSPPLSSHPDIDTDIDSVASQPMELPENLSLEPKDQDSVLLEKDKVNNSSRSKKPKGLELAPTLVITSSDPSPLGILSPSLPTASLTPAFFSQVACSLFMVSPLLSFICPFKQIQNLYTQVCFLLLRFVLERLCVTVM
The conditions noted are these: protein: recombinant; tags: N-terminal GST; dsDNA, one strand shown. The gist of the method:
as §1

In assay [7] the target is T4, ETV2 (Homo sapiens, UniProt O00321 1-342).
T4 sequence: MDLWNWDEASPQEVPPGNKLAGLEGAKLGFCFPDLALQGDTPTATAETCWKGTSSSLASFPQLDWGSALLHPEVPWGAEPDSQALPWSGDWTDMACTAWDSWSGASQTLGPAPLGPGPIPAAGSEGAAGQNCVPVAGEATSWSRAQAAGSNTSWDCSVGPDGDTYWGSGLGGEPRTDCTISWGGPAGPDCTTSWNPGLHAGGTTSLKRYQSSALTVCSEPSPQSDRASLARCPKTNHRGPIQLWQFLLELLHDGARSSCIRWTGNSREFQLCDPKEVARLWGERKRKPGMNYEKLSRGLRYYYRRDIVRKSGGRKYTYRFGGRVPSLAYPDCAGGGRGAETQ
The conditions noted are these: protein: recombinant; tags: N-terminal GST; dsDNA, one strand shown. The method, boiled down:
as §1

Assay [8] addresses T5, ELF3 (Homo sapiens, UniProt P78545 1-371).
T5 sequence: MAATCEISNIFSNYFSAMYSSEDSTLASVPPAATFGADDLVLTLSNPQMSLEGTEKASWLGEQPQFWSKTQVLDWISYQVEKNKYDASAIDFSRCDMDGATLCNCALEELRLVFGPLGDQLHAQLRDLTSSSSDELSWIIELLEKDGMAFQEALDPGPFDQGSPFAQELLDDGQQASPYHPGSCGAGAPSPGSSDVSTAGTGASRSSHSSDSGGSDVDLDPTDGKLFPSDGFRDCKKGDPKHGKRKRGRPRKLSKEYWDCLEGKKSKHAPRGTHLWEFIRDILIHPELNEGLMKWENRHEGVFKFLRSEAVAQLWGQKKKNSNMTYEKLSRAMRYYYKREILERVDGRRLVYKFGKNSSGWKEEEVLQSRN
The conditions noted are these: protein: recombinant; tags: N-terminal GST; dsDNA, one strand shown. The method, boiled down:
as §1

In assay [9] the target is CRX (Homo sapiens, UniProt O43186 1-299). The conditions noted are these: protein: recombinant; tags: N-terminal GST; dsDNA, one strand shown. The gist of the method: as §1
The target of assay [10] is ETV1 (Homo sapiens, UniProt P50549 1-477). The conditions noted are these: protein: recombinant; tags: N-terminal GST; dsDNA, one strand shown. The gist of the method: as §1
The target in assay [11] is T6, ERF (Homo sapiens, UniProt P50548 1-548).
T6 sequence: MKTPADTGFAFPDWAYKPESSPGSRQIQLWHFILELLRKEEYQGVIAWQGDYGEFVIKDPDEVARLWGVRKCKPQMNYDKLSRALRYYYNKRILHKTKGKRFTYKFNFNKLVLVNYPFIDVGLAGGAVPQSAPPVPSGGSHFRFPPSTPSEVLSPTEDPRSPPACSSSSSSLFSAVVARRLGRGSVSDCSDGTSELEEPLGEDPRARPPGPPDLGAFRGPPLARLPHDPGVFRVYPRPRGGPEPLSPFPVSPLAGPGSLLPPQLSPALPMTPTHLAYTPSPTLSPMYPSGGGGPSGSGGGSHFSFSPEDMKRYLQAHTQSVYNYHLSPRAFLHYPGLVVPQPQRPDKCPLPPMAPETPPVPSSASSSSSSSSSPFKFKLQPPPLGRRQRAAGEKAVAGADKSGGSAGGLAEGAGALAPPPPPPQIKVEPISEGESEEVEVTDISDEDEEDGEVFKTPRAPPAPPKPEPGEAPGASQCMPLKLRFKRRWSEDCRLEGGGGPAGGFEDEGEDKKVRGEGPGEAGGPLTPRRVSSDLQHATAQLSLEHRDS
The conditions noted are these: protein: recombinant; tags: N-terminal GST; dsDNA, one strand shown. The gist of the method: as §1

For assay [12], the target named is T7, ETV3L (Homo sapiens, UniProt Q6ZN32 1-361).
T7 sequence: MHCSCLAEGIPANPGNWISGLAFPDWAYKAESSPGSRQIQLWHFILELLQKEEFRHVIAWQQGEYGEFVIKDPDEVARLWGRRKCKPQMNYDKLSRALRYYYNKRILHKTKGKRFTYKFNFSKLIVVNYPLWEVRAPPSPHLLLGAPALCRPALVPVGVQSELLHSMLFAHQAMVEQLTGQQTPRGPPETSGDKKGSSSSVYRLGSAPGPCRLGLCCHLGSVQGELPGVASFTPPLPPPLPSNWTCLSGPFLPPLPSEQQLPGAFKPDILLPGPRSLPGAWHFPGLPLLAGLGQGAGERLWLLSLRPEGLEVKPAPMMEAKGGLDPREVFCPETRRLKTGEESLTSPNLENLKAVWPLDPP
The conditions noted are these: protein: recombinant; tags: N-terminal GST; dsDNA, one strand shown. The gist of the method: as §1

Assay [13] has as its target T8, ETS2 (Homo sapiens, UniProt P15036 1-469).
T8 sequence: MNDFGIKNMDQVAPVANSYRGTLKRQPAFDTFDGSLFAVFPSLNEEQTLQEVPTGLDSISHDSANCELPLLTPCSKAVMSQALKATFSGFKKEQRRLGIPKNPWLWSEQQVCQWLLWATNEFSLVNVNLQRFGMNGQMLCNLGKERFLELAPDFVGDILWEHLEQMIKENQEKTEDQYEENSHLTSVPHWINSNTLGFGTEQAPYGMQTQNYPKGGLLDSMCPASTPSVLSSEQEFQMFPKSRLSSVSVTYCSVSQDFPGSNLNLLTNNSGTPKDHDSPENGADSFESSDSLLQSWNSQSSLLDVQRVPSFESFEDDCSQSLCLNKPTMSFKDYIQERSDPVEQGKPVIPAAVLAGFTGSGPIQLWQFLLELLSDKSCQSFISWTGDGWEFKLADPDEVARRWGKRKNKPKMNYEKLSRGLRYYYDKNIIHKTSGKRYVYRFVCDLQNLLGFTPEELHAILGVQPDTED
Conditions: protein: recombinant; tags: N-terminal GST; dsDNA, one strand shown. The gist of the method: as §1

The target in assay [14] is T9, SPDEF (Homo sapiens, UniProt O95238 1-335).
T9 sequence: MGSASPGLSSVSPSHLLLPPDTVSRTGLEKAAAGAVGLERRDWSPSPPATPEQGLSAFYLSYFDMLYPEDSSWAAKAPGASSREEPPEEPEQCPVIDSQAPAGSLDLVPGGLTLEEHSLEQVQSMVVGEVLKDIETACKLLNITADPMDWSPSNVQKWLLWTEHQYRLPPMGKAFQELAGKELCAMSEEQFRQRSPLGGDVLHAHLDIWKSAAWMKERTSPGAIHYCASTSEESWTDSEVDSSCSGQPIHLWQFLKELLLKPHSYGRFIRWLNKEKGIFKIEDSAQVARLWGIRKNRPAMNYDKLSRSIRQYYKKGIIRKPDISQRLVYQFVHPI
Conditions: protein: recombinant; tags: N-terminal GST; dsDNA, one strand shown. The method, boiled down:
as §1

For assay [15], the target named is T10, ETV7 (Homo sapiens, UniProt Q9Y603 1-341).
T10 sequence: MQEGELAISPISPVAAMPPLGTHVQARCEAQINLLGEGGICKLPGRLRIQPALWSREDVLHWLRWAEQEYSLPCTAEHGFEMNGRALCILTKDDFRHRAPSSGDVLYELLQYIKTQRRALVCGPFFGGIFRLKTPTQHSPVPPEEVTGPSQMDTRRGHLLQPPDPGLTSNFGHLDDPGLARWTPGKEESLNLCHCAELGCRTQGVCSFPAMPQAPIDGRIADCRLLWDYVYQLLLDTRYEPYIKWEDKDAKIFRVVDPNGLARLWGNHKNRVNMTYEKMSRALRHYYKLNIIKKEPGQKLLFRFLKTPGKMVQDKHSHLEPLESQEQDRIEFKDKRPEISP
Conditions: protein: recombinant; tags: N-terminal GST; dsDNA, one strand shown. The gist of the method: as §1

The target of assay [16] is T11, ELF5 (Homo sapiens, UniProt Q9UKW6-2 1-255).
T11 sequence: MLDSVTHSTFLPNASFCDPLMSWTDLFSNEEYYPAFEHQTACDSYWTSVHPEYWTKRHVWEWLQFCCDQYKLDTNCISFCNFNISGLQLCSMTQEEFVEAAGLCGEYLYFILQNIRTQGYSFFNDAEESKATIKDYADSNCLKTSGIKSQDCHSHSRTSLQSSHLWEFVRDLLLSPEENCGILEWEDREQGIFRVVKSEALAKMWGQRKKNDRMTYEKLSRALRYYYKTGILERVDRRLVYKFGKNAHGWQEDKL
Conditions: protein: recombinant; tags: N-terminal GST; dsDNA, one strand shown. The gist of the method:
as §1

Assay [17] has as its target T12, ETV3 (Homo sapiens, UniProt P41162-2 1-143).
T12 sequence: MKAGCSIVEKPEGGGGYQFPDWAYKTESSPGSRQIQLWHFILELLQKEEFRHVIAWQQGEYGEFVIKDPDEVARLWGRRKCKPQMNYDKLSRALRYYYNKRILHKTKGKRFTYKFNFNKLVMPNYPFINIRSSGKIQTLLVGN
The conditions noted are these: protein: recombinant; tags: N-terminal GST; dsDNA, one strand shown. The gist of the method: as §1

Assay [18] deals with ETV6 (Homo sapiens, UniProt P41212 1-452). Conditions: protein: recombinant; tags: N-terminal GST; dsDNA, one strand shown. The gist of the method:
as §1

Chain of ELF4 (Q99607 whole entry): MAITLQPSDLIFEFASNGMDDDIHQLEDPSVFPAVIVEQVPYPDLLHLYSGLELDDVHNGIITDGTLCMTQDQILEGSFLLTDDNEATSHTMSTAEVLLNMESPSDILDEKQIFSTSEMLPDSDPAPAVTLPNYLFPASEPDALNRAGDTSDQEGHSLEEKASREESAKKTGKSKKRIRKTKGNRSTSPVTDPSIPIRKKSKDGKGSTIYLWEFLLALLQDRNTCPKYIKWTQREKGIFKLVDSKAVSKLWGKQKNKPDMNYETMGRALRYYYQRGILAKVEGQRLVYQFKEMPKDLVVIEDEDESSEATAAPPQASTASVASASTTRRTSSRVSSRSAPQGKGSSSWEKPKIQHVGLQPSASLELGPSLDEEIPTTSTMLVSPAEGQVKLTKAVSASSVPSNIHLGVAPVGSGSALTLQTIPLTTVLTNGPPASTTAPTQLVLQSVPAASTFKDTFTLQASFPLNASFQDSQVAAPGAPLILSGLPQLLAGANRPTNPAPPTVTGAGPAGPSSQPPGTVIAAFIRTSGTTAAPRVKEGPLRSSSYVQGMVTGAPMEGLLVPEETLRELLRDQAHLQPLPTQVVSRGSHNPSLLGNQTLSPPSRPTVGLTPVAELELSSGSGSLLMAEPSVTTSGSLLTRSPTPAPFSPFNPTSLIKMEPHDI
Chain of ETV6 (P41212 whole entry): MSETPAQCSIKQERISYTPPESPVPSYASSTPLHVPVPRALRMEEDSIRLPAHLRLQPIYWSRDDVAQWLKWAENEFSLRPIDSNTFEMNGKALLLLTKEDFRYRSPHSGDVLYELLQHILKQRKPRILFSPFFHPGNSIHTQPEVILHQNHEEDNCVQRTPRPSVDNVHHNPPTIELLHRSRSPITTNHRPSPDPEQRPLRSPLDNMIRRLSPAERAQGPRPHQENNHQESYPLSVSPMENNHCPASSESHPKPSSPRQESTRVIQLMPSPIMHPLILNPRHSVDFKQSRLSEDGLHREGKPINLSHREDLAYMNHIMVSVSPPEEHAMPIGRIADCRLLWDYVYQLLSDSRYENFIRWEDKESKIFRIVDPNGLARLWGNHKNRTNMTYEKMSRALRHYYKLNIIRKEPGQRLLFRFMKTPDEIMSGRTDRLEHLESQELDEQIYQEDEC
Chain of ETV1 (P50549 whole entry): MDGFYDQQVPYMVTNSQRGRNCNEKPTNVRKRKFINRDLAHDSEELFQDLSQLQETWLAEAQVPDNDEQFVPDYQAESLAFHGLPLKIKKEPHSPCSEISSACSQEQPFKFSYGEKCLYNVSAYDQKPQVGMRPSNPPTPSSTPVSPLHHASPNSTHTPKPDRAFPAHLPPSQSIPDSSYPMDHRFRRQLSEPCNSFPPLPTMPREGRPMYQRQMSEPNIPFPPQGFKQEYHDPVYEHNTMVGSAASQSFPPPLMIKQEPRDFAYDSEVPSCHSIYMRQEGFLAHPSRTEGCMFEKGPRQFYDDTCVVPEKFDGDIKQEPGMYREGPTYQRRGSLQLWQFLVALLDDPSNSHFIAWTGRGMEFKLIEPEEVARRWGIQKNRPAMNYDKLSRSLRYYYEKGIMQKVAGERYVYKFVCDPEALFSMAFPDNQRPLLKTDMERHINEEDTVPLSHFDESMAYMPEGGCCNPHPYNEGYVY
Chain of HSF1 (Q00613 whole entry): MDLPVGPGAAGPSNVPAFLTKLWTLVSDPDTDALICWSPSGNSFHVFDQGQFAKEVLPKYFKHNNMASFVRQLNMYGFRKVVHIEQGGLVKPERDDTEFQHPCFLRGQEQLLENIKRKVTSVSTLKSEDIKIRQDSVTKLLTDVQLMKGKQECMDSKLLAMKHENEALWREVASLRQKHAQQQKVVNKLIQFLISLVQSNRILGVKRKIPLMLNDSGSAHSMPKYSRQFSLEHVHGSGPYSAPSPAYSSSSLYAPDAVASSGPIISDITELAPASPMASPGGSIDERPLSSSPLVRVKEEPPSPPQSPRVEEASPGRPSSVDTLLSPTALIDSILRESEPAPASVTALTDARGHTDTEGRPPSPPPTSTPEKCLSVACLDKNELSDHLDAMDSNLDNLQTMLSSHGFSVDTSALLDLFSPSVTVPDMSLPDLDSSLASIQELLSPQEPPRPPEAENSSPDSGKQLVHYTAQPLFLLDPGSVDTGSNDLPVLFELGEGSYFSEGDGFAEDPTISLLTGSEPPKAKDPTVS
Chain of CRX (O43186 whole entry): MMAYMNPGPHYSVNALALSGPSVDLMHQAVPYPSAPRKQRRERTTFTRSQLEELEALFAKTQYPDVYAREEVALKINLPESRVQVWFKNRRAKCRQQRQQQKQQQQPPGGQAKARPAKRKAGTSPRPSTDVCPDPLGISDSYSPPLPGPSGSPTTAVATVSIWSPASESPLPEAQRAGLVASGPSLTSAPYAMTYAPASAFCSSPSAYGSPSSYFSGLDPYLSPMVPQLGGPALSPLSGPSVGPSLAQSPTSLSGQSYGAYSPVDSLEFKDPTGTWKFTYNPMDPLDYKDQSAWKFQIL
Chain of ETV5 (P41161 whole entry): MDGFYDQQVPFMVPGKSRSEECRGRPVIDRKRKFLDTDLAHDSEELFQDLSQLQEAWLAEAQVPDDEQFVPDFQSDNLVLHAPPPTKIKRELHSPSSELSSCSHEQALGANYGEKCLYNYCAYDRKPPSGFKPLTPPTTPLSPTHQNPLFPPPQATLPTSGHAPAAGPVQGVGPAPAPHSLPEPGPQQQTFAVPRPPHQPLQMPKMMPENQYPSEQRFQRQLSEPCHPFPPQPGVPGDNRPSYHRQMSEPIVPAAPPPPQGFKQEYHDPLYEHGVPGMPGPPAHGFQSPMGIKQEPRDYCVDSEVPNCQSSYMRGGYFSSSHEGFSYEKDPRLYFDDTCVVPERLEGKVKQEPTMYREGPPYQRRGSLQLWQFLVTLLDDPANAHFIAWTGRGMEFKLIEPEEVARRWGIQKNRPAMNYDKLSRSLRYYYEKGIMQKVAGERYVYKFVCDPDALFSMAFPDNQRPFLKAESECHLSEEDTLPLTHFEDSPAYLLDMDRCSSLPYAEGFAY

Consider CTTGGA, for which the binding signal in assay [1] is 1.04 fold enrichment (6-mer frequency, TF over GST control); in [2], 1.12 fold enrichment (6-mer frequency, TF over GST control); in [3], 1.26 fold enrichment (6-mer frequency, TF over GST control); in [4], 1.2 fold enrichment (6-mer frequency, TF over GST control); in assay [5], 1.21 fold enrichment (6-mer frequency, TF over GST control); in assay [6] it was 1.09 fold enrichment (6-mer frequency, TF over GST control). Besides, the binding signal is 1.12 fold enrichment (6-mer frequency, TF over GST control) in [7]; 1.3 fold enrichment (6-mer frequency, TF over GST control) in [8]; 1.17 fold enrichment (6-mer frequency, TF over GST control) in [9]; 1.17 fold enrichment (6-mer frequency, TF over GST control) in [10]; 1.12 fold enrichment (6-mer frequency, TF over GST control) in assay [11]; 1.11 fold enrichment (6-mer frequency, TF over GST control) in assay [12]. Further, the binding signal in assay [13] was 1.14 fold enrichment (6-mer frequency, TF over GST control); in assay [14], 1.22 fold enrichment (6-mer frequency, TF over GST control); in [15], 1.14 fold enrichment (6-mer frequency, TF over GST control); in [16], 1.09 fold enrichment (6-mer frequency, TF over GST control); in assay [17], 1.08 fold enrichment (6-mer frequency, TF over GST control); in [18], 1.03 fold enrichment (6-mer frequency, TF over GST control).
